From PubChem BioAssay (NCATS)
Results filed as inconclusive are left out. Values without a mark were called inactive. Active and inactive are the calls of the source. Calls come from the whole dose curve.

Test: A High-Content qHTS Against Drug Library for the Identification of Small Molecules that Inhibit DYT1 Early Onset Primary Dystonia-Associated Cell Pathology (AID 1645839)
Conditions: HEK293 Flp-In EGFP-delE TorsinA, punctate imaging, 48 h; series mostly up to 46.1 µM; % pathology change, negative = correction: at the top concentration
From the text: Nicole Calakos M.D., Ph.D.
Duke University School of Medicine, Durham, NC
In DYT1 dystonia due to delGAG in the TOR1A gene, there is a robust and widely replicated finding of TorsinA protein mislocalization caused when the mutant protein is in excess of the wildtype protein (1-7). Stable HEK293 cell lines were created that replicate this phenomenon. Inducible expression of an EGFP-hu delE TorsinA encoding cDNA causes pronounced punctate cellular distribution. […] This phenotypic difference in EGFP-huTorsinA fusion protein distribution serves as an indicator of cell pathology. […] RNAi screen results with the assay were validated in DYT1 patient cell phenotypes, intersected with a known dystonia gene, and led to discovery of new human genetic dystonia associations.
The bioassay described herein is a high-content image screen with two readouts. The "%pathology" readout is the primary qHTS data channel, while the "cellcount" is the counterscreen qHTS channel. Desired active compounds are those that show inhibition in %pathology channel but no activity or minimal toxicity in cellcount readout.
1. Kustedjo, K., Bracey, M.H., and Cravatt, B.F. (2000). […] J. Biol. Chem. 275, 27933 - 27939.
2. Bragg, D.C., Kaufman, C.A., Kock, N., and Breakefield, X.O. (2004). Inhibition of N-linked glycosylation prevents inclusion formation by the dystonia-related mutant form of torsinA. Mol. Cell. Neurosci. 27, 417 - 426.
3. Gonzalez-Alegre, P., and Paulson, H.L. (2004). Aberrant Cellular Behavior of Mutant TorsinA Implicates Nuclear Envelope Dysfunction in DYT1 Dystonia. J. Neurosci. 24, 2593 - 2601.
4. Goodchild, R.E., and Dauer, W.T. (2004). Mislocalization to the nuclear envelope: an effect of the dystonia-causing torsinA mutation. Proc. Natl. Acad. Sci. U. S. A. 101, 847 - 852.
5. Kock, N., Allchorne, A.J., Sena-Esteves, M., Woolf, C.J., and Breakefield, X.O. (2006). RNAi blocks DYT1 mutant torsinA inclusions in neurons. Neurosci. Lett. 395, 201 - 205.
6. Hewett, J.W., Nery, F.C., Niland, B., Ge, P., Tan, P., Hadwiger, P., Tannous, B.A., Sah, D.W.Y., and Breakefield, X.O. (2008). siRNA knock-down of mutant torsinA restores processing through secretory pathway in DYT1 dystonia cells. Hum. Mol. Genet. 17, 1436 - 1445.
7. Calakos, N., Patel, V.D., Gottron, M., Wang, G., Tran-Viet, K.N., Brewington, D., Beyer, J.L., Steffens, D.C., Krishnan, R.R., and Zuchner, S. (2010). Functional evidence implicating a novel TOR1A mutation in idiopathic, late-onset focal dystonia. J. Med. Genet. 47, 646 - 650.
8. Rittiner* JE, Caffall* ZF, Hernandez-Martinez R, Sanderson SM, Pearson JL, Tsukayama KK, Liu AY, Xiao C, Tracy S, Shipman MK, Hickey P, Johnson J, Scott B, Stacy M, Saunders-Pullman R, Bressman S, Simonyan K, Sharma N, Ozelius LJ, Cirulli ET, Calakos N. Functional Genomic Analyses of Mendelian and Sporadic Disease Identify Impaired eIF2alpha Signaling as a Generalizable Mechanism for Dystonia. Neuron. 2016 Dec 21;92(6):1238-1251. doi: 10.1016/j.neuron.2016.11.012. Epub 2016 Dec 8. PMID: 27939583; PMCID: PMC5320521.
High-content, High-throughput Drug Screening Assay
The TorsinA mislocalization assay was modified from the previously published assay to accommodate compound testing in 1536 well format.1 Briefly, Flp-In T-REx 293 cells from Invitrogen in which a single copy of a cDNA is recombined into a specific genomic locus was used to create tetracycline-inducible expression of cDNA encoding either EGFP-hTOR1A (WT) or EGFP-delE hTOR1A (DYT1). WT and DYT1 cells were diluted to a concentration of 2 x 10^5 cells/mL in reduced serum media (DMEM High Glucose containing 1% tetracycline-tested FBS, 2 mM L-Glutamine, and 1% Penicillin/Streptomycin). 4 µl of WT cells and 4 µl of DTY1 cells were added to column 1 and columns 2-48, respectively, of a poly-D-lysine-coated, low base, black, clear bottom 1536 well plate (Corning, Corning, NY) using the BioRAPTR FRD Microfluidic Workstation (Beckman Coulter, Indianapolis, IN). The final cell number was 800 cells/well. […]
Potency is the fitted concentration of half-maximal effect.

SMILES	% pathology change, negative = correction	Potency
COc1cc(C)nc(-n2nc(C)cc2OC)n1	1.49%	
COc1ccc(CCN(C)CCCN2CCc3cc(OC)c(OC)cc3CC2=O)cc1OC	-1.99%	
CN1CCN(CCC(=O)N2c3ccccc3Sc3ccc(C(F)(F)F)cc32)CC1		3.16 µM (active)
O=C(CCN1CCN2CCCC2C1)N1c2ccccc2Sc2ccc(Cl)cc21 (stereo not given)	5.41% [at 19.1 µM]	
CC(C)Cc1ccc(CC(=O)O)cc1	3.37%	
CC(C)Cn1cnc2c1c(=O)n(C)c(=O)n2C	12.4%	
COc1cc(N)c(Cl)cc1C(=O)NC1CCN(Cc2ccccc2)CC1	4.8%	
Cc1ccc(S(=O)(=O)NC(=O)NC2CCCC2)cc1	-0.951%	
COc1ccc(C(=O)c2ccccc2)c(O)c1	16.9%	
CC1CCc2c(N3CCC(O)CC3)c(F)cc3c(=O)c(C(=O)O)cn1c23 (stereo not given)	4.83%	
CN1CCN(c2cc3c(cc2F)c(=O)c(C(=O)O)cn3-c2ccc(F)cc2)CC1	-0.18%	
O=C(Oc1cccc2cccnc12)c1ccccc1	0.433%	
O=C(Nc1ccc([N+](=O)[O-])cc1)Nc1ccc([N+](=O)[O-])cc1	-7.05%	
OC[C@H]1O[C@@H](Oc2ccc(O)cc2)[C@H](O)[C@@H](O)[C@@H]1O	6.26%	
CCOCCn1c(N2CCCN(C)CC2)nc2ccccc21	4.49%	
Oc1ccccc1C=NCc1ccccc1	1.65%	
Cc1nc(-c2ccc(Cl)cc2)oc1COC(C)(C)C(=O)O	17%	
CCCCN=C(N)N=C(N)N	-2.76%	
NS(=O)(=O)c1ccc(Cl)c(S(N)(=O)=O)c1	21.7%	
O=C(O)P(=O)(O)O	7.57%	

SMILES	% pathology change, negative = correction	Potency
COc1cc(C(=O)N2CCCCCCC2)cc(OC)c1OC	6.1%	
Cc1ccc(-c2ncc(Cl)cc2-c2ccc(S(C)(=O)=O)cc2)cn1	-4.47%	
Cc1cc(C)cc(OCC2CNC(=O)O2)c1 (stereo not given)	3.98%	
C[C@@H](O)[C@H]1C(=O)N2C(C(=O)O)=C(S[C@@H]3CN[C@H](CNS(N)(=O)=O)C3)[C@H](C)[C@H]12	0.406%	
C[C@H]1[C@H]2CC[C@H]3[C@@H]4CC=C5C[C@@H](N(C)C)CC[C@]5(C)[C@H]4CC[C@]23CN1C	9.07%	
CCC1Nc2cc(Cl)c(S(N)(=O)=O)cc2S(=O)(=O)N1 (stereo not given)	16.9%	
Cc1c(-c2ccccc2)oc2c(C(=O)OCCN3CCCCC3)cccc2c1=O	5.63%	
CC(C(=O)O)c1cccc(Oc2ccccc2)c1 (stereo not given)	-11.1%	
Cc1ccccc1OCC(O)CO (stereo not given)	4.1%	
CN(C)CCN1C(=O)c2ccccc2N(C)c2ccccc21	6.44%	
C=C[C@@]1(C)CC(=O)[C@]2(O)[C@@]3(C)[C@@H](O)CCC(C)(C)[C@@H]3[C@H](O)[C@H](OC(C)=O)[C@@]2(C)O1	8.7%	
OC(C#CCN1CCCC1)(c1ccccc1)c1ccccc1	-29.4%	
CC(=O)Nc1ccc(CC(=O)O)cc1	0.136%	
C[N+]1(CC2COC(c3ccccc3)(C3CCCCC3)O2)CCCCC1 (stereo not given)	8.1%	
O=C(O)CCC(=O)Nc1ccc(S(=O)(=O)Nc2nccs2)cc1	2.1%	
CC(C)CCCC(C)N (stereo not given)	12.4%	
CCCCCCCCCCCCCC(=O)OC(C)C	0.57%	
CCCCCCCC/C=C\CCCCCCCCN	-17.7%	
CCCc1ncc(C[n+]2ccccc2C)c(N)n1	3.64%	
CN1CCN(C2=Nc3cc(F)ccc3Cc3ccccc32)CC1	-2.49%	
